We go through 17 compounds from PubChem BioAssay.

The source made the active and inactive calls.

The nature of test [1]: E. coli DRC41 culture turbidity changes, primary screen, E. coli filamentation inducer project, strain DRC41, OD650, 48 h (AID 1152).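 Also: E. coli MC1000 strain DRC41 lacking acrAB efflux pump and sulA.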 To be noted: E. coli DRC41 (acrAB sulA), higher = more signal, called active from +8 up or from −8 down.
Test [2] can be described thus: small-molecule binders of probe aLefty1, primary screen, biochemical, small-molecule microarray, 635/667 nm fluorescence (AID 1153).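 Also: score merges spot fluorescence with signal-to-noise ratio from the scanned slide images.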 To be noted: higher = more signal.
Test [3] can be described thus: PSAC antagonists in infected red cells, primary screen, cell-based, P. falciparum Indochina, OD700, 1 h (AID 1154). To be noted: P. falciparum Indochina infected RBC osmotic lysis, higher = more signal, called active from +8 up or from −8 down.
A short description of test [4]: PSAC antagonists in infected red cells, primary screen, cell-based, P. falciparum Indochina, OD700, 2 h (AID 1155).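 Also: lysis reports solute entry through the parasite surface anion channel PSAC; channel blockers reduce lysis of infected cells.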 Particulars: P. falciparum Indochina infected erythrocytes, osmotic lysis OD700; higher = more signal, called active from +8 up or from −8 down.
Test [5] in a line: osmotic lysis modulators in infected erythrocytes, primary screen, PSAC antagonist project, cell-based, P. falciparum Indochina, OD700, 3 h (AID 1156). To be noted: higher = more signal, called active from +8 up or from −8 down.
Test [6] is described as follows: PSAC antagonists in infected red cells, primary screen, cell-based, P. falciparum Indochina, OD700, 18 h (AID 1157). To be noted: P. falciparum Indochina infected erythrocytes, osmotic lysis OD700, 18 h; higher = more signal, called active from +8 up or from −8 down.
A short description of test [7]: modulators of S6 phosphorylation in cells, primary screen, cell-based, A549, cytoblot, luminescence, serum-stimulated (AID 1158).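 Also: serum-stimulated A549 lung adenocarcinoma cells; signal is phosphorylated S6 detected by cytoblot immunostaining with HRP secondary.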 Particulars: A549 phospho-S6 cytoblot, 5 h, higher = more signal.
For test [8], the target named is NADPH oxidase 2 (Homo sapiens) (UniProt P04839). The experiment in a line: NOX2-dependent H2O2 signal modulators, primary screen, NOX inhibitor project, cell-based, HEK293-NOX2, PMA-stimulated, Amplex Red fluorescence (AID 1159). Also: test concentration not given here. Particulars: 45 min, higher = more signal, called active from +8 up or from −8 down.
NADPH oxidase 2 (Homo sapiens), sequence (P04839 whole entry, looked up): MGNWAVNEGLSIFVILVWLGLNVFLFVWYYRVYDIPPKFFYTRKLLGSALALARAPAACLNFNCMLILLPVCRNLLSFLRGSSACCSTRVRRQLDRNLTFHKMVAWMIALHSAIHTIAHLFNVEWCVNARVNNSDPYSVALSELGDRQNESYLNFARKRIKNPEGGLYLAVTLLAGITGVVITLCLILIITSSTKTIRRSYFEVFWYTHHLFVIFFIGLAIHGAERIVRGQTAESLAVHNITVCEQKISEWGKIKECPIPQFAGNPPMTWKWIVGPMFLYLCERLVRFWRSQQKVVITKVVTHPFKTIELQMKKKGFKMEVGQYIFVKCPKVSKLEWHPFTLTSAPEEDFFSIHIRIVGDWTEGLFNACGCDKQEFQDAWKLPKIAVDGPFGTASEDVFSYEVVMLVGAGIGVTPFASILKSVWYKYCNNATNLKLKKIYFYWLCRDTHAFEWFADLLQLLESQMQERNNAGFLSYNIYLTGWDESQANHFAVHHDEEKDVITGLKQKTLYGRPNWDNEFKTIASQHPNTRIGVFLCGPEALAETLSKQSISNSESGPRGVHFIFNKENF
Test [9] addresses NADPH oxidase 4 (Homo sapiens) (UniProt Q9NPH5). Briefly: NOX4-dependent H2O2 signal modulators, primary screen, NOX inhibitor project, cell-based, HEK293-NOX4, tetracycline-induced, Amplex Red fluorescence (AID 1160). To be noted: 45 min, higher = more signal, called active from +8 up or from −8 down.
For test [10], the target named is NADPH oxidase 5 (Homo sapiens) (UniProt Q96PH1). Briefly: NOX5-dependent H2O2 signal modulators, primary screen, NOX inhibitor project, cell-based, HEK293-NOX5, Amplex Red fluorescence (AID 1161). Particulars: HEK293-NOX5, ionomycin, 45 min, higher = more signal.
NADPH oxidase 5 (Homo sapiens), sequence (Q96PH1 whole entry, looked up): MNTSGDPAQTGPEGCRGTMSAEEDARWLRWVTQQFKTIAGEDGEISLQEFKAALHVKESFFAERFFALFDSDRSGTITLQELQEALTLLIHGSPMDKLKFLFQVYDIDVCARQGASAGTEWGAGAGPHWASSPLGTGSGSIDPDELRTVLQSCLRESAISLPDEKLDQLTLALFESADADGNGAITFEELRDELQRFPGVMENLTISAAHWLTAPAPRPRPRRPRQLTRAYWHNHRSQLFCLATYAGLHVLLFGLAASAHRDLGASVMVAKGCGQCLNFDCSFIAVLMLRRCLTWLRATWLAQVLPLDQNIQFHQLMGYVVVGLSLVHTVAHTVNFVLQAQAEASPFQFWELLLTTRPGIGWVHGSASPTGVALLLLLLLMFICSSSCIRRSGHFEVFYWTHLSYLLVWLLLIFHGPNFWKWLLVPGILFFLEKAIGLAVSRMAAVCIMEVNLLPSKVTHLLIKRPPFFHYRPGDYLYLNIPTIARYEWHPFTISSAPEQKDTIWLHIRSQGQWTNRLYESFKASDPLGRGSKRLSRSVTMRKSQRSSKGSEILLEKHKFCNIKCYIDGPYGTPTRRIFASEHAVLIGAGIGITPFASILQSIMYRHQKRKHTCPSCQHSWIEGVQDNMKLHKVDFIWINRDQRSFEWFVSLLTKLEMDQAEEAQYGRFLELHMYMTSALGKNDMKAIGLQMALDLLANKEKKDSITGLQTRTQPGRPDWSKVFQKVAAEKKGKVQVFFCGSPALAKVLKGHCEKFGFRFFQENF

NADPH oxidase 4 (Homo sapiens), sequence (Q9NPH5 whole entry, looked up): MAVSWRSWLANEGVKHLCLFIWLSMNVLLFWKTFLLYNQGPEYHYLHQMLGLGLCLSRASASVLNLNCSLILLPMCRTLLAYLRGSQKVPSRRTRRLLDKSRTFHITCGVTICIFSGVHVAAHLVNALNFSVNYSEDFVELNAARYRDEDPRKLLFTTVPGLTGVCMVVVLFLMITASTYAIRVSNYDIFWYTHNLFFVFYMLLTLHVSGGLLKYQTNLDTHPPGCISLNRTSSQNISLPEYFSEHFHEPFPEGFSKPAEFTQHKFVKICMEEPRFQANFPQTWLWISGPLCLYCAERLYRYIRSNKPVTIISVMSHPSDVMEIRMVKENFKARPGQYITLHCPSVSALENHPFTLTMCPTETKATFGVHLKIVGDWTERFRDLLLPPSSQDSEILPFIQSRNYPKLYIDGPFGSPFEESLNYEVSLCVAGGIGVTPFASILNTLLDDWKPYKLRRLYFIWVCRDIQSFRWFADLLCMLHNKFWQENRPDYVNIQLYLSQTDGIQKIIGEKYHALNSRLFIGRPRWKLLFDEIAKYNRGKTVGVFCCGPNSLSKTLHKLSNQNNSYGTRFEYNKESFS

`CC(C)N1CC=CC23O[C@@H]4/C=C\CCCOC(=O)C4[C@H]2C(=O)N(CCCCCO)[C@@H]3C1=O` (stereo not given in full): the z-score was 1.57 (inactive) in test [1]; -0.455 (inactive) in test [3]; 0.0907 (inactive) in [4]; 0.658 (inactive) in test [5]; -0.258 (inactive) in test [6]; 0.946 in test [7]. Moreover, the results for the z-score in [8], in [9] and in test [10] were 0.845 (inactive), -0.00488 (inactive) and 1.7, respectively. This compound came in with a composite z-score in [2] of -0.285.
Turning to `COCCOC(=O)N1C(=O)[C@@]2(c3cc(C#CCCO)ccc31)[C@H](c1ccc(OCCO)cc1)N1[C@H](c3ccccc3)[C@H](c3ccccc3)OC(=O)[C@H]1[C@@H]2C(=O)NC[C@H](O)c1ccccc1`, the z-score was 1.04 (inactive) in test [1]; 2.48 (inactive) in [3]; 1.1 (inactive) in [4]; 0.68 (inactive) in test [5]; 0.678 (inactive) in test [6]; 0.75 in [7]. Further, the results for the z-score in [8], in [9] and in [10] were 2.04 (inactive), 0.385 (inactive) and 0.419, respectively. This compound yielded a composite z-score in [2] of -0.0054.
Regarding `N#Cc1ccc(NN2C(C(O)c3ccc(I)cc3)C=CC3C(=O)N(c4ccccc4)C(=O)C32)cc1` (stereo not given), the z-score was -1.95 (inactive) in test [1]; 9.81 (active) in test [3]; 3.64 (inactive) in [4]; -1.43 (inactive) in test [5]; 2.57 (inactive) in test [6]; -0.484 in [7]. Also, the z-score is -2.64 (inactive) in [8], -4.46 (inactive) in [9] and -2.48 in [10]. In test [2], this compound yielded a composite z-score of 0.526.
`[N-]=[N+]=NCc1ccccc1[C@H]1OC(c2ccc(OCCCO)cc2)=N[C@@]1(Cc1ccccc1N=[N+]=[N-])C(=O)NCc1ccccc1`: the z-score was -0.258 (inactive) in test [1]; 28.3 (active) in [3]; 20.5 (active) in [4]; 1.96 (inactive) in test [5]; 1.99 (inactive) in test [6]; -0.0679 in test [7]. Moreover, the z-score in test [8] is -0.627 (inactive); in test [9] it was 0.522 (inactive); in test [10], -0.56. This compound returned a composite z-score in test [2] of 0.195.
In the case of `COCCOC(=O)N1C(=O)[C@@]2(c3cc(C#CCNC(N)=O)ccc31)[C@H](C(=O)N1CCCCCCC1)[C@H]1C(=O)O[C@H](c3ccccc3)[C@H](c3ccccc3)N1[C@@H]2c1ccccc1OCCO`, the z-score is -0.332 (inactive) in test [1]; 1.17 (inactive) in test [3]; 1.53 (inactive) in test [4]; 0.926 (inactive) in [5]; 0.927 (inactive) in test [6]; 0.344 in test [7]. The z-score in test [8] was 1.66 (inactive); in test [9] it was 0.683 (inactive); in test [10], 0.357. This compound had a composite z-score in test [2] of 1.28.
Take `Cc1ccc(S(=O)(=O)c2cc3oc2CC[C@@H](CO)NC(=O)N(C)Cc2cn(nn2)C[C@H](Cc2ccccc2)NC3=O)cc1`: the z-score in test [1] was 3.05 (inactive); in test [3], 28.3 (active); in [4], 13.3 (active); in test [5], 0.208 (inactive); in test [6] it was 2.03 (inactive); in test [7], 0.533. Also, the z-score was 0.644 (inactive) in test [8], 0.743 (inactive) in test [9] and 0.648 in [10]. Besides, the composite z-score in [2] was -0.234.
Turning to `O=C1C2C=CC(C(O)Cc3ccccc3)N(Nc3ccc([N+](=O)[O-])cc3)C2C(=O)N1c1ccccc1` (stereo not given), the z-score is -0.458 (inactive) in [1]; 3.94 (inactive) in test [3]; 1.61 (inactive) in [4]; 0.371 (inactive) in test [5]; 0.877 (inactive) in [6]; -0.521 in test [7]. Moreover, the values for the z-score in test [8], in test [9] and in test [10] were -1.1 (inactive), -2.7 (inactive) and -1.64, respectively. This compound also registered a composite z-score in [2] of 0.769.
Take `CC(C)[Si](OCCCNS(=O)(=O)c1ccc(Br)cc1)(C(C)C)C(C)C`: the z-score was 3.27 (inactive) in test [1]; 0.869 (inactive) in test [3]; 0.0808 (inactive) in test [4]; -3.37 (inactive) in [5]; -0.442 (inactive) in [6]; 4.17 in test [7]. For the same compound, the z-score in [8] is 1.84 (inactive); in [9] it was -0.843 (inactive); in test [10] it was -3.06. Also, in [2], the composite z-score was -0.0236.
In the case of `Cc1ccc(N2C(=O)c3ccccc3[C@](C)(C(=O)NCC(C)C)[C@@H]2c2ccc(CO)cc2)nc1`, the z-score in [1] was -0.262 (inactive); in test [3], 1.84 (inactive); in [4] it was 0.707 (inactive); in test [5], 1.26 (inactive); in test [6], 0.937 (inactive); in [7], -0.0528. Besides, the z-score was 0.253 (inactive) in test [8], -0.657 (inactive) in test [9] and -1.63 in test [10]. Moreover, the composite z-score in [2] is -0.147.
Consider `O=C1C2C=CC(C(O)C(c3ccccc3)c3ccccc3)N(Nc3ccc([N+](=O)[O-])cc3)C2C(=O)N1c1ccccc1` (stereo not given), for which the z-score was -0.344 (inactive) in test [1]; 5.98 (inactive) in test [3]; 1.73 (inactive) in test [4]; -0.186 (inactive) in [5]; 1.29 (inactive) in test [6]; -0.606 in test [7]. For the same compound, the z-score is 0.128 (inactive) in [8], -1.06 (inactive) in test [9] and -0.097 in test [10]. The composite z-score in test [2] is 0.442.
In the case of `O=C1O[C@H](c2ccccc2)[C@H](c2ccccc2)N2[C@H]1[C@@H](C(=O)Nc1nc3ccccc3s1)[C@]1(C(=O)Nc3ccc(C#CC4=CCCCC4)cc31)[C@H]2c1ccccc1OCCO`, the z-score was -0.485 (inactive) in test [1]; 1.96 (inactive) in [3]; 2.21 (inactive) in test [4]; 0.344 (inactive) in test [5]; 1.41 (inactive) in test [6]; -0.0532 in test [7]. The z-score in [8] was 0.76 (inactive); in test [9], 0.195 (inactive); in [10], 0.963. In [2], the composite z-score was 0.179.
Consider `C[C@@H]1CC[C@H]2C(=O)N3[C@@H](CC[C@@H](C)[C@@H]3c3cccc(N4CCOCC4)c3)C(=O)N2[C@H]1c1cccc(Br)c1`, for which the z-score in [1] was 0.801 (inactive); in test [3], 8.99 (active); in test [4], 1.51 (inactive); in [5], 0.826 (inactive); in test [6] it was 0.71 (inactive); in test [7], -0.246. Moreover, the z-score in test [8] is 0.693 (inactive); in [9] it was 0.815 (inactive); in test [10] it was 0.717. The compound further returned a composite z-score in test [2] of -0.0061.
`[N-]=[N+]=NCc1ccccc1C[C@]1(C(N)=O)N=C(c2ccc(OCCCO)cc2)O[C@H]1c1ccccc1CN=[N+]=[N-]`: the z-score in test [1] is 0.0277 (inactive); in test [3], 29.3 (active); in test [4], 19.8 (active); in [5] it was 1.82 (inactive); in [6] it was 2.86 (inactive); in [7], 2.41. The z-score in [8] is -1.06 (inactive); in test [9] it was 0.885 (inactive); in [10] it was -0.692. The composite z-score in test [2] is 0.71.
Turning to `O=C(N1CCCCC1)[C@@]1(CCS(=O)(=O)c2ccccc2)N=C(c2ccc(OCCCO)cc2)O[C@H]1c1ccccc1`, the z-score in test [1] was 0.646 (inactive); in test [3], 30.1 (active); in [4], 24.2 (active); in test [5], 2.17 (inactive); in [6], 4.24 (inactive); in test [7] it was 2.24. The z-score is -4.27 (inactive) in [8], 0.156 (inactive) in test [9] and -4.84 in test [10]. Also, in test [2], the composite z-score was 0.347.
As for `CN1C(=O)C2C=CC(C(O)c3ccc(N(C)C)cc3)N(Nc3ccc([N+](=O)[O-])cc3[N+](=O)[O-])C2C1=O` (stereo not given), the z-score is -0.692 (inactive) in test [1]; 2.33 (inactive) in [3]; 1.27 (inactive) in test [4]; -0.169 (inactive) in test [5]; 1.05 (inactive) in test [6]; -0.444 in test [7]. The z-score in test [8] is -0.742 (inactive); in test [9] it was -1.39 (inactive); in test [10], -0.0769. The composite z-score in test [2] was found to be 0.719.
Regarding `C=CCN1C(=O)[C@]2(O[C@H](CCn3cc(CCO)nn3)[C@@H]([Si](C)(C)c3ccc(OC)cc3)[C@@H]2C)c2cc(NC(=O)c3ccc(OC)cc3)ccc21`, the z-score is 1.24 (inactive) in [1]; 11.3 (active) in test [3]; -0.0473 (inactive) in test [4]; 0.715 (inactive) in test [5]; -1.36 (inactive) in test [6]; 0.173 in test [7]. For the same compound, the z-score in [8] was 0.891 (inactive); in test [9] it was 1.28 (inactive); in test [10], 0.385. The same compound gave a composite z-score in test [2] of 0.13.
Turning to `C=CC[C@]1(C(=O)OC)N=C(c2ccc(OCCCO)cc2)O[C@H]1c1ccccc1CN=[N+]=[N-]`, the z-score in test [1] was 0.919 (inactive); in test [3], 21.2 (active); in [4] it was 4.18 (inactive); in test [5], 1.7 (inactive); in test [6] it was 0.786 (inactive); in test [7], 0.363. For the same compound, the z-score is -3.18 (inactive) in test [8], -0.411 (inactive) in test [9] and -2.23 in test [10]. In addition, the composite z-score in [2] was determined as 0.419.
